Experimental findings from the supplement of paper PMC11417369 are described below.

± gives the standard deviation of the averaged measurements. The full ranking holds about 25,000 sequences; the median of “ln(normalized median fluorescence intensity)” is about 10, and the highest 2% start at about 12. What follows is part of a selection rich in the highest values, with near analogues and random picks from the rest.

This assay has as its system PfAP2-G AP2 domain (GST-tagged). Nature of the assay: gcPBM binding intensity (ln(normalized median fluorescence intensity)); higher = stronger DNA binding. The essentials:
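Binding of GST-tagged P. falciparum DNA-binding domains, expressed in E. coli and used at about 25 μg on average, was carried out for 1 h in 1× PBS containing 1% milk, 0.2 mg/ml BSA, 0.5% salmon testes DNA and 0.03% Triton X-100. The target was an Agilent 4 × 180k array of primer-extended double-stranded 36-bp intergenic genomic probes plus negative controls, read with Alexa488 anti-GST antibody at 488 nm. Binding intensity is the highest Masliner-normalised natural-log median intensity across replicate spots of either probe orientation.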
With “CATACACCCAGACACACACACATATATATATATATA [CACACA_site634]”, the “gcPBM binding intensity (ln)” value came to 10.3 ± 0.39.

For “GTAGGTGTTTTTGGTTGTACATATAAATATATATAC [XGTACX_site3380]”, the “gcPBM binding intensity (ln)” value worked out at 11.3 ± 0.8.

Take “ATACGAAGTACGTACACACACTTATATGTTACTAAA [CACACA_site7812]”: the “gcPBM binding intensity (ln)” value is 11.7 ± 1.

As to “AACATATAAAAATGTGCACACACACCCATATATATA [CACACA_site1525]”, the “gcPBM binding intensity (ln)” value was 10.4 ± 0.3.

For the sequence “AATAGGGTCATTCAAAAAAAAAAAAAATAATAATAC [CACACA_negctrl_site644]”, the “gcPBM binding intensity (ln)” value worked out at 10.1 ± 0.29.

On to “CTTATACTTCTACATCGTACAAAAGATGGTATAATT [XGTACX_site2698]”, for which the “gcPBM binding intensity (ln)” value was determined as 10.8 ± 0.43.

For “TATGAGGAAACGTGGTGTACTTTTTTTTAATAAAAA [XGTACX_site1351]”, the “gcPBM binding intensity (ln)” value stood at 11.6 ± 0.93.

As for “CTTCCTTAGGAATGTACACACATATAAAATATGTTG [CACACA_site6355]”, the “gcPBM binding intensity (ln)” value turned out to be 11.4 ± 0.84.

With “TTTAATAATTATTAAAGTACAAAATAAATATTGAAT [XGTACX_site7538]”, the “gcPBM binding intensity (ln)” value came to 11 ± 0.62.

With “AATTTACAAAAAAGAAAAAAAAAAAAAAAGATACTT [CACACA_negctrl_site1434]”, the “gcPBM binding intensity (ln)” value stood at 9.65 ± 0.071.

With “ATATATATGTGTAAAAGTACATATATTTTGAAATAT [XGTACX_site4024]”, the “gcPBM binding intensity (ln)” value was 11.2 ± 0.79.

For “AAAAAAAATTAGGAAACATGCATGTCCCGATAAATA [TGCATGCA_site149]”, the “gcPBM binding intensity (ln)” value amounted to 10.28 ± 0.049.

Take “AATATAAAAAAAAAATGTACATATTATATATATATA [XGTACX_site5113]”: the “gcPBM binding intensity (ln)” value is 11.1 ± 0.72.

Regarding “TTACTTATAAATAAATATACAAAAATGTTATATATA [XGTACX_negctrl_site223]”, the “gcPBM binding intensity (ln)” value is 9.625 ± 0.078.

Turning to “ATTTATATATTTATACGTACTTATATATTGTTACAT [XGTACX_site6254]”, the “gcPBM binding intensity (ln)” value was found to be 11.2 ± 0.73.

As to “TATATAAAAATATGTTGTACGCATTTATAAATATAT [XGTACX_site3758]”, the “gcPBM binding intensity (ln)” value amounted to 11.6 ± 0.98.

Consider “TTATAATATATATGTAGTACTGTTTTTTTCTATTTT [XGTACX_site7749]”, for which the “gcPBM binding intensity (ln)” value amounted to 11 ± 0.63.

For “TACAGATAAATATACATACATATATATATATATATA [XGTACX_negctrl_site182]”, the “gcPBM binding intensity (ln)” value is 9.86 ± 0.42.

For “TAAAAATGGGTATGTACACACTTTATTTTTAATACA [CACACA_site5404]”, the “gcPBM binding intensity (ln)” value was found to be 11.5 ± 0.92.

With “ATACACATATGTTAATGTACACATATATAATATTTA [XGTACX_site163]”, the “gcPBM binding intensity (ln)” value is 11.3 ± 0.78.

“ATAAATAATTGTAGTTGTACATGATATTTTTATTAC [XGTACX_site550]”: the “gcPBM binding intensity (ln)” value was 11.1 ± 0.63.

For “TTTTTTTTTTTTGAGTGTACTAAAATATTACCTTTT [XGTACX_site646]”, the “gcPBM binding intensity (ln)” value came out at 11.2 ± 0.99.

Take “CATATTCCCCCCCACACACACACACGCATACATACC [CACACA_site7148]”: the “gcPBM binding intensity (ln)” value was determined as 11.8 ± 0.6.

In the case of “TTCTAAAAAGGGTGTACACAAACGAATGGAAAATAA [CACACA_site5483]”, the “gcPBM binding intensity (ln)” value came to 11.6 ± 0.94.

Consider “AAAAAAAATTAAATAAATAAATATACACATATATAT [GTGCAC_negctrl_site394]”, for which the “gcPBM binding intensity (ln)” value is 9.47 ± 0.26.
